# In the library only some 8.9% were active in any assay of this set; here they are far more common.
# DRD3 agonist = activates the human D3 dopamine receptor; hit rate 0.58% among 410,000; AID 652048; D3R DiscoveRx beta-arrestin cells, luminescence, 90 min; P35462; max activation, %; in the data active = max activation above about 30%; also: 0% is about no effect
# Target sequence (P35462 whole entry, looked up): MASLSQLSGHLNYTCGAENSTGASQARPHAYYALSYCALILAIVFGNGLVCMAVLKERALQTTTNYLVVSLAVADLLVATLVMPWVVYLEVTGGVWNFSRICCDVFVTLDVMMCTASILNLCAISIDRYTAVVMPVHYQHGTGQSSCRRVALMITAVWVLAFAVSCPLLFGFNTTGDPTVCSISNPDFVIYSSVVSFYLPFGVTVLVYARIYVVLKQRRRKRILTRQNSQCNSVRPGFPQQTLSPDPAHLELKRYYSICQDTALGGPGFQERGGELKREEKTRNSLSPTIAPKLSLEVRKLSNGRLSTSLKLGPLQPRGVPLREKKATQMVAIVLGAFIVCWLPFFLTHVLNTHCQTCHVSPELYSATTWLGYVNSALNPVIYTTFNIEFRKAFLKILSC
#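 Cells at 1500/well, incubated overnight, then treated with pinned compounds (dopamine as control) for 90 min at 37 degrees C. DiscoveRx reagent added for 30 - 60 minutes at room temperature; luminescence read.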
# SW480 rerep = inducers of DNA re-replication in SW480 colon cancer cells. AID 624297. Potency, µM (highest dose often 46.1 µM), without a hit: at the top dose re-replication activation, most hits filed as activators. hit rate 1.8% among 340,000. SW480 DNA re-replication, Hoechst DNA content imaging, 48 h; also: potency is read from the fitted curve at half-maximal effect; % of control where 0% means no effect; nearly all actives have a fitted effect of over 55% in size
#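 Quantitative HTS format with DMSO vehicle controls; 48 hr drug incubation at 37 C, then 40 min Hoechst staining and scanning imager measurement at 405 nm excitation.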
# KB-V1 cytotox = kills drug-selected multidrug resistant KB-V1 cells. KB-V1 MDR cells viability, CellTiter-Glo, 72 h. Potency, µM (highest dose often 46.1 µM), most hits filed as cytotoxic. hit rate 3.4% among 400,000; also: potency is read from the fitted curve at half-maximal effect; % is scaled to controls: 0 for no effect and ±100 for the full control effect; nearly all actives have a fitted effect of over 60% in size
#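 Potencies derive from concentration-effect curves fitted to normalized luminescence (CellTiter-Glo) of KB-V1 cells treated for 72 h at 37 degrees C in phenol-red-free DMEM containing 10% FBS.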
# KB-3-1 tox = kills parental KB-3-1 adenocarcinoma cells; Potency, µM (series often up to 46.1 µM), most hits filed as cytotoxic; KB-3-1 viability, CellTiter-Glo ATP luminescence, 72 h; hit rate 1.4% among 400,000; also: potency is read from the fitted curve at half-maximal effect; % is scaled to controls: 0 for no effect and ±100 for the full control effect; nearly all actives have a fitted effect of over 60% in size
#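 Parental KB-3-1 viability, qHTS format: 72 h compound exposure, 37 °C; CellTiter-Glo; media-only wells and DMSO plates as controls; concentration-effect fits on corrected data.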
# MCF10A rereplic = induces DNA re-replication in MCF 10a normal breast cells. AID 624296. hit rate 2.9% among 350,000. MCF 10A DNA re-replication, Hoechst nuclear intensity, 48 h. Potency, µM (top dose mostly 46.1 µM), for the others: at the highest dose activity, positive = re-replication, most hits filed as activators; also: potency is read from the fitted curve at half-maximal effect; % of control where 0% means no effect; nearly all actives have a fitted effect of over 50% in size
# D3 antag = antagonists of human D3 dopamine receptor; P35462; D3R cells, DiscoveRx beta-arrestin luminescence, antagonist mode; hits give low values; max response, negative = inhibition, %; hit rate 2.5% among 360,000; AID 652054; in the data active = max response below about -50%; inconclusive = no clear call, values can overlap the other calls; also: % is scaled to controls: 0 for no effect and ±100 for the full control effect
#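 Cells expressing the human receptor were seeded at 1500 cells/well, incubated overnight at 37 degrees C in 5% CO2, then exposed to library compounds with dopamine controls for 90 minutes at 37 degrees C before luminescent detection.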
# * hit, by the source's call; i = inactive; ? = inconclusive; · = no result shown; [ ] = another dose, or the depositor's remark. Unless noted, calls follow the shape of the dose curve; as a rule, active = well fitted curve in the direction sought with a large enough effect; inconclusive = small, poorly fitted or top-dose-only effect, or another doubt; inactive = no such curve, though single readings can be large; an effect the other way counts as inactive or inconclusive.
SMILES,DRD3 agonist,SW480 rerep,KB-V1 cytotox,KB-3-1 tox,MCF10A rereplic,D3 antag
OCCn1c(-c2ccc(F)cc2)csc1=Nc1ccccc1,-2.3,-0.1%,i,?,?,-11.5
CCn1c(CN2CCC(C)CC2)nc2cc(NC(=O)c3ccc([N+](=O)[O-])cc3)ccc21,59.9*,·,i,i,·,·
CCC1CCc2c(sc(NC(=O)C3c4ccccc4Oc4ccccc43)c2C#N)C1 (configuration not stated),17.7,·,?,i,·,·
CCOc1ccc(-c2noc(CCC(=O)O)n2)cc1,2.8,4.11µM*,i,i,?,15.0
COc1cccc(C(=O)Nc2ccc3nc(N4CCC(C)CC4)cc(C)c3c2)c1,-7.8,·,i,?,·,·
O=C(CC1C(=O)NCCN1Cc1cccc(Oc2ccccc2)c1)NCCc1cnccn1 (configuration not stated),10.1,3.26µM*,i,i,3.6%,-21.0
COc1ccc(CCNC(=O)c2cc3c(=O)n4ccccc4nc3n(C3CCCCC3)c2=N)cc1,4.5,2.31µM*,i,i,?,17.2
Cc1cc(-c2ccccc2)nc(N/N=C/c2ccc(O)cc2O)n1,-27.2,?,?,?,7.8%,25.5
OC(c1ccc(Cl)c(Cl)c1)c1ncc(-c2ccccc2Cl)[nH]1 (configuration not stated),-1.3,·,i,i,·,?
O=C(Cn1cnc2c(NCc3ccccc3)ncnc21)NCc1ccccc1,-10.5,11.6µM*,7.31µM*,2.91µM*,9.2µM*,-21.4
O=C(NC(=S)N1CCN(Cc2ccc3c(c2)OCO3)CC1)c1cccc(Br)c1,-17.8,-0.4%,7.31µM*,?,10.5%,?
CCOc1ccc(N(c2nc(-c3ccc(OC)c(OC)c3)no2)c2nc(-c3ccc(OC)c(OC)c3)no2)cc1,5.4,·,?,i,·,·
O=S(=O)(NCCc1ccccc1)c1cccc(S(=O)(=O)N2CCOCC2)c1,-3.6,1.3%[9.22 µM],i,i,1.5%,-5.5
CCOC(=O)N1CCC(NC(=O)c2c(C)nn(-c3ccc(C)cc3)c2-n2cccc2)CC1,-4.3,·,7.31µM*,?,·,·
CC(CN1CCN(Cc2ccccc2)CC1)c1ccccc1 (configuration not stated),-3.6,-2.0%,i,i,-3.4%,0.0
CCCc1nnc(SCC(=O)N2CCCCC2C)n1CC1CCCO1 (configuration not stated),1.8,-1.6%,i,i,6.3%,-64.7*
Oc1c(Cl)cc(Cl)cc1/C=C/c1ccc2cccc(O)c2n1,32.2*,11.6µM*,?,?,6.51µM*,1.3
Cc1nn(Cc2ccc(Cl)cc2Cl)c(C)c1NC(=O)c1sc2ccccc2c1Cl,-0.6,-2.9%,i,i,8.8%,14.5
Cc1cccc(C2=NN(c3ccccc3)[C@@H](C(=O)N3CCOC3=O)[C@@H]2c2ccccc2)c1,13.1,16.4µM*,i,i,?,29.5
O=S(=O)(NCCC1=CCCCC1)c1cccc(S(=O)(=O)N2CCOCC2)c1,1.2,?,?,?,2.5%,-71.8*
Cc1ccc(/C=C2\CCCC3=C2NC(=S)NC3c2ccc(C)cc2)cc1 (configuration not stated),-4.3,67.1%,16.4µM*,?,23.2%,?
COc1ccc(NCC(=O)Nc2ccc(Cl)cc2C)c(OC)c1,-9.4,16.4µM*,i,i,9.9%,-16.8
Cn1c(=O)[nH]c(=O)c2c1[nH]c(=S)n2CCCc1ccccc1,10.7,21.5%,i,i,?,-53.7*
CCOC(=O)c1c(C)oc(=O)c(CC)c1O,4.2,·,i,i,·,18.4
CNC(=O)c1ccc(CSc2nc3cccnc3n2Cc2cccc(F)c2)cc1,6.8,·,i,?,·,·
SMILES,DRD3 agonist,SW480 rerep,KB-V1 cytotox,KB-3-1 tox,MCF10A rereplic,D3 antag
Cc1nnc(NC(=O)c2ccc3c(c2)C(=O)N(CC2CCCO2)C3=O)s1 (configuration not stated),-3.0,?,i,i,11.6µM*,14.1
COc1cc(OC)c(NC(=O)c2ccc3nc(C(C)C)oc3c2)cc1Cl,0.5,·,·,·,·,·
Cc1ccc(S(=O)(=O)N(C)C[C@@H]2Oc3ccc(NC(=O)CCC(F)(F)F)cc3CC(=O)N([C@@H](C)CO)C[C@@H]2C)cc1,0.0,3.66µM*,i,?,3.66µM*,-21.6
O=C(COc1cccc(NC(=O)c2cccc([N+](=O)[O-])c2)c1)c1ccc(F)cc1,4.4,-2.2%,?,?,?,-13.0
Cc1ccc(Cc2nc3ccccc3nc2SCC(=O)N2CCc3ccccc32)cc1,1.9,·,i,i,·,·
O=C1c2cc(O)cc(O)c2C(=O)c2c1cc(O)c([C@@H](CO)CCO)c2O,-20.9,-12.2%,i,i,3.2%,-53.1*
CCS(=O)(=O)N1Cc2ccccc2CC1C(=O)NC(C)C12CC3CC(CC(C3)C1)C2 (configuration not stated),3.1,21.6%,i,i,?,39.5
CCn1c(SCC(=O)Nc2ccc(C)cc2Br)nnc1-c1nonc1NC(C)=O,-6.8,·,i,i,·,·
COc1ccc(C2C3=C(CC(C)(C)CC3=O)Oc3ncn(Cc4ccccc4)c(=N)c32)cc1 (configuration not stated),-7.6,?,3.26µM*,i,16.4µM*,-7.6
Cc1ccc(N2CCN(C(=O)CNS(=O)(=O)c3ccc(Br)s3)CC2C)cc1 (configuration not stated),7.9,-6.3%,2.31µM*,?,?,40.8
CCn1nc(NC(=O)c2cccnc2)c2cc3cccc(C)c3nc21,-3.9,?,i,i,7.08µM*,-6.8
O=C(/C=C/c1cccs1)N1CCN(c2ccc(O)cc2)CC1,2.9,?,i,?,15.8µM*,-14.3
O=S1(=O)C=C(SCc2ccc(Cl)c(Cl)c2)Nc2ccccc21,-5.7,?,14.6µM*,?,?,18.0
CCCCN(CC)CCCNC(=S)Nc1ccc2nc(N3CCN(CC)CC3)cc(C)c2c1,12.0,?,i,i,5.7%,-54.0*
CCCCOC(=O)Nc1nc2ccc(OC)cc2s1,-18.0,-25.3%,i,i,11.2%,-24.1
O=C(NCc1ccc2c(c1)OCO2)c1ccc2c(c1)N(Cc1c(F)cccc1Cl)C(=O)c1ccccc1S2,-6.8,·,·,·,·,·
O=C1CC(c2cccc([N+](=O)[O-])c2)c2ccc3ccccc3c2N1 (configuration not stated),-16.3,-2.5%,13µM*,i,7.2%,-14.6
O=C(NCc1ccccc1)c1ccc2c(c1)nc1n2CCOC1,2.0,·,i,i,·,·
COc1cc2c(c(OC)c1OC)C(=O)CC2,3.5,-15.2%,i,i,-0.7%,4.6
CCn1c(SCC(=O)Nc2ccccc2N2CCOCC2)nnc1-c1ccccc1,-0.6,-2.9%,18.4µM*,i,16.1%,14.6
CC1=[N+](C)c2c(ccc3cccnc23)C1(C)C,-1.7,?,?,10.3µM*,?,?
